{"source": "paper PMC5540273", "about": "(PLoS ONE, 2017);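 further: kd values determined as follow-up on hits from a single-replicate KINOMEscan panel screen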"}
{"test_system": "ICK", "units": {"Kd": "µM"}}
{"smiles": "Cl.NC(=O)c1cccc(Nc2nccc(Nc3ccc(Oc4cccc(Cl)c4)c(Cl)c3)n2)c1", "note": "[GW659008]", "Kd": "> 10"}
{"smiles": "Cc1cc(N2Cc3ccccc3C2)nc(Nc2ccc(S(=O)(=O)N3CCOCC3)cc2)n1.Cl", "note": "[GSK1669917]", "Kd": "> 10"}
{"smiles": "O=C(Nc1n[nH]c2nc(-c3nccs3)c(Br)cc12)C1CCCC1", "note": "[SB-742609]", "Kd": 0.22}
{"smiles": "CS(=O)(=O)c1ccc(-c2nc3n(c2-c2ccncc2)CCC3)cc1", "note": "[SKF-105942]", "Kd": "> 10"}
{"test_system": "IRAK3", "units": {"Kd": "µM"}}
{"smiles": "CCn1c(-c2ccccn2)nc2cnccc21", "note": "[SB-736398]", "Kd": 7.5}
{"smiles": "Cc1ccc(NC(=O)Nc2cccc(Cl)c2)cc1-c1ccc(C(=O)Nc2ccncc2)cc1", "note": "[GSK1398468]", "Kd": "> 10"}
{"smiles": "Cc1ccc(NC(=O)Nc2cc(C(C)(C)C)nn2-c2ccccc2)cc1", "note": "[GSK1014915]", "Kd": "> 10"}
{"smiles": "CS(=O)(=O)c1ccc(-c2c(-c3ncn[nH]3)sc(N3CCOCC3)c2C#N)cc1", "Kd": "> 10"}
{"smiles": "Cc1ccc(NC(=O)Nc2cccc(C(F)(F)F)c2)cc1", "note": "[GSK955403]", "Kd": "> 10"}
